# IDE exosite FP = exo-site inhibitors of human IDE, primary screen, biochemical, fluorescence anisotropy, probe displacement | AID 1259349, 2017 | purified IDE, FL-6b probe fluorescence polarization; stronger effect = lower value | Insulin-degrading enzyme (Homo sapiens), P14735 | z-score at 20 µM | 17,000 tested, 6.3% active;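 active = z-score of -3 or lower, meaning strong loss of probe binding signal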;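 note: His-tagged human IDE residues 42-1019 made in E. coli with 30 nM FL-6b probe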
# Target sequence (P14735 42-1019 limits assumed): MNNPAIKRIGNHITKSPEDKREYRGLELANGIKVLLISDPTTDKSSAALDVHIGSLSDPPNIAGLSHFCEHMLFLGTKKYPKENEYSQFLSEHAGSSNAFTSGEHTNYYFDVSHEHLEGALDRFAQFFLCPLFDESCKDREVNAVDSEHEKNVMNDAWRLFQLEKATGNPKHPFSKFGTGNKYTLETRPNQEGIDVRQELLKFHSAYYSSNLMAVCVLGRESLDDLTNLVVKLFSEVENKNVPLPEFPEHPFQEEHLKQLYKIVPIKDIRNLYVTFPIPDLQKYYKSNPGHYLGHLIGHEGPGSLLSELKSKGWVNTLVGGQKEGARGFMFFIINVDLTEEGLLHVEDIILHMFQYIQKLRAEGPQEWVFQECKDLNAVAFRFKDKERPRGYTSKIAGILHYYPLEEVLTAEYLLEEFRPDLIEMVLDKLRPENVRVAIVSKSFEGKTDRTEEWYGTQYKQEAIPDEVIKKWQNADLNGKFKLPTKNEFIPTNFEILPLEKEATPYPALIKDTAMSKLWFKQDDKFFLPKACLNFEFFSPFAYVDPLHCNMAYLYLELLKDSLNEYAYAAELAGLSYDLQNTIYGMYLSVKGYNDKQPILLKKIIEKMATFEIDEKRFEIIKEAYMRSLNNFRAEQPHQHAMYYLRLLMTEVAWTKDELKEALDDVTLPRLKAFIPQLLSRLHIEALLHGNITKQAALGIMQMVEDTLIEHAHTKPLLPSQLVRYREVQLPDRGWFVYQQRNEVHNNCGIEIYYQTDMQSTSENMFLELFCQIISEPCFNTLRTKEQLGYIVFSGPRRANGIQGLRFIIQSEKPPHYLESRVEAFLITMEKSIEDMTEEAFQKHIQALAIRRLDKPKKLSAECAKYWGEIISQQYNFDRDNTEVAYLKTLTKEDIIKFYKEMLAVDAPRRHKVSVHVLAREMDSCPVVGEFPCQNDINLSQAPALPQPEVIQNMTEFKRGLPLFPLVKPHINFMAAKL
# * marks the source's active call; other numbers are inactive results. Many of the other results were omitted from the sample, so hits are more common in it than they were.
SMILES,IDE exosite FP
CCS(=O)(=O)N1CC2(C1)[C@H](c1ccccc1)[C@@H](CO)N2C(=O)c1ccccc1,0.23
COc1ccc(-c2ccccc2[C@@H]2[C@@H](C#N)N(C(=O)C3CCOCC3)[C@H]2CO)cc1,0.81
CCCC#Cc1ccc([C@H]2[C@@H](CO)N3C(=O)CN(C(=O)NC4CCCC4)C[C@H]23)cc1,1.9
COCC(=O)N1[C@H](CO)[C@@H](c2ccccc2-c2ccccc2)[C@@H]1C#N,1.2
O=C1CN(S(=O)(=O)Cc2ccccc2)C[C@H]2[C@H](c3ccc(C#Cc4ccccc4)cc3)[C@@H](CO)N12,0.58
O=C(NC1CCCCC1)N1CC(=O)N2[C@H](C1)[C@@H](c1ccc(/C=C/c3ccccc3)cc1)[C@@H]2CO,-1.7
O=C(Cc1ccccn1)N1CC(=O)N2[C@H](C1)[C@H](c1ccc(C#CCC3CCCC3)cc1)[C@@H]2CO,1
N#C[C@@H]1[C@H](c2ccccc2-c2cccc(F)c2)[C@H](CO)N1C(=O)C1CCC1,2.9
O=C(CN1CCOCC1)N1C[C@@H]2N[C@H](C1)C2c1ccc(-c2ccccc2)cc1 (stereo partly drawn),1.6
N#C[C@H]1[C@H](c2ccc(-c3cccc(F)c3)cc2)[C@H](CO)N1C(=O)c1cccnc1,-6*
Cc1cccc(S(=O)(=O)N2CCCCN3[C@H](CO)[C@H](c4ccc(-c5cccnc5)cc4)[C@H]3C2)c1,4.9
CCC(=O)N1CCCCN2[C@H](CO)[C@H](c3ccc(C#CCOC)cc3)[C@H]2C1,3
COCC(=O)N1CC(=O)N2[C@H](CO)[C@@H](c3ccc(-c4ccccc4C)cc3)[C@H]2C1,-0.94
COc1ccccc1C#Cc1ccc([C@@H]2[C@@H](C#N)N(C(=O)C3CC3)[C@@H]2CO)cc1,-6.4*
CCCC#Cc1ccc([C@@H]2[C@@H](CO)N3C(=O)CN(C(=O)CN4CCOCC4)C[C@H]23)cc1,1.8
Cn1cnc(S(=O)(=O)N2CCCCN3[C@H](CO)[C@@H](c4ccc(-c5ccccc5)cc4)[C@H]3C2)c1,1.3
OC[C@@H]1[C@@H](c2ccccc2)C2(CN(Cc3ccccn3)C2)N1CCC(F)(F)F,0.52
C[C@H](CO)N1C[C@H](C)[C@@H](CN(C)CC2CC2)Oc2ccc(NC(=O)CCC(F)(F)F)cc2CC1=O,-0.17
O=C(c1ccc(F)cc1)N1CC(=O)N2[C@H](CO)[C@@H](c3ccc(C#CC4CCCCC4)cc3)[C@@H]2C1,0.27
COc1ccccc1-c1ccc(C2[C@H]3CNC[C@@H]2N3Cc2cc(-c3ccccc3)on2)cc1 (stereo partly drawn),-1.1
OC[C@H]1[C@H](c2ccc(-c3ccc(F)cc3)cc2)[C@H]2CN(Cc3cccnc3)CCCCN21,1.4
O=C(Cc1ccccn1)N1CC(=O)N2[C@H](C1)[C@@H](c1ccc(C#CC3CC3)cc1)[C@@H]2CO,-3.1*
COc1ccccc1C#Cc1ccc([C@@H]2[C@@H](C#N)N(C(=O)C3CCCCC3)[C@H]2CO)cc1,-8*
COc1cccc(-c2ccc([C@H]3[C@@H](CO)N4C(=O)CN(C(=O)C5CCC5)C[C@@H]34)cc2)c1,-7*
CN(C)C(=O)c1cccc(-c2ccc([C@H]3[C@H](CO)N4CCCCN(CCC(F)(F)F)C[C@@H]34)cc2)c1,4.3
SMILES,IDE exosite FP
COc1ccc(NC(=O)N(C)C[C@H]2OCCCC[C@H](C)Oc3ccc(NC(=O)c4ccncc4)cc3C(=O)N([C@@H](C)CO)C[C@H]2C)cc1,0.95
O=C(C[C@@H]1C=C[C@H](NC(=O)Nc2ccccc2F)[C@H](CO)O1)NCc1ccc(-c2ccccc2)cc1,2.3
COCC#Cc1ccc([C@H]2[C@H]3CN(C(=O)NC4CCCC4)CCCCN3[C@H]2CO)cc1,-0.15
O=C(Nc1cccc(Cl)c1)N[C@H]1CC[C@@H](CCn2cc(Cc3ccccc3)nn2)O[C@H]1CO,0.42
C[C@@H]1CN([C@H](C)CO)C(=O)c2cc(NC(=O)C3CC3)ccc2O[C@H]1CN(C)S(=O)(=O)c1ccccc1,-3.5*
Cc1ccc(-c2ccc([C@@H]3[C@H](CO)N4CCCCN(C(=O)Nc5ccccc5)C[C@@H]34)cc2)cc1,4
CN1C(=O)c2cc(NC(=O)Nc3ccccc3Cl)ccc2OC[C@@H]2O[C@H](CC(=O)NCCCN3CCOCC3)CC[C@@H]21,-4.7*
O=C(c1ccccc1)N1CC(=O)N2[C@H](CO)[C@H](c3ccc(-c4ccccc4)cc3)[C@@H]2C1,-0.84
O=C(c1cccc(F)c1)N1CCCCN2[C@H](C1)[C@@H](c1ccc(-c3cccnc3)cc1)[C@@H]2CO,0.89
O=C(O)C[C@@H]1C=C[C@H](NC(=O)Nc2cc(F)ccc2F)[C@H](CO)O1,0.77
